In the library only some 18% were active in any assay of this set; here they are far more common.
TDP1 cell noCPT: qHTS for Inhibitors of human tyrosyl-DNA phosphodiesterase 1 (TDP1): qHTS in cells in absence of CPT; Potency, µM (titrated, usually from 46.2 µM), for the others: at the top dose activity change, negative = growth inhibition, most hits filed as inhibitors; DT40 Tdp1-/- hTDP1 cells, no CPT, ATP luminescence, 48 h; hit rate 15% among 420,000; AID 686978, 2013; also: potency is read from the fitted curve at half-maximal effect; % is scaled to controls: 0 for no effect and ±100 for the full control effect; nearly all actives have a fitted effect of over 55% in size
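Luminescent ATP content (CellTiter-Glo) served as the growth readout. Knockout chicken DT40 cells expressing human TDP1 were exposed to compounds without camptothecin for a minimum 48 hr at 37 °C.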
IL1B secr inh: qHTS for Inhibitors of Inflammasome Signaling: IL-1-beta AlphaLISA Primary Screen; THP-1 LPS/ATP IL-1B secretion, AlphaLISA, 16 h; active compounds read low; activity change, % at 57.5 µM; hit rate 4.7% among 360,000; AID 743279, 2014; in the data active = activity change below about -50%; inconclusive = mostly about -30% to -49%; also: % is scaled to controls: 0 for no effect and ±100 for the full control effect
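Secreted IL-1B measured by AlphaLISA bead assay after 16 h compound exposure of THP-1 cells; compounds (final up to 57.5 uM) added 1 h before LPS (250 ng/mL) and ATP (1.25 mM) stimulation; lower signal means less secretion.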
TDP1 cell CPT: qHTS for Inhibitors of human tyrosyl-DNA phosphodiesterase 1 (TDP1): qHTS in cells in presence of CPT; hit rate 12% among 420,000; chicken DT40 Tdp1-/-;hTDP1 cells + 20 nM CPT, ATP luminescence, 48 h; Potency, µM (titrated, usually from 46.2 µM), for the others: at the top dose activity change, negative = growth inhibition, hits mostly inhibitors; also: potency is read from the fitted curve at half-maximal effect; % is scaled to controls: 0 for no effect and ±100 for the full control effect; nearly all actives have a fitted effect of over 55% in size
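Chicken DT40 Tdp1-/- cells stably complemented with human TDP1 were seeded at 400 cells/well in medium containing 20 nM camptothecin, exposed to pin-transferred compounds, and grown at 37 °C for at least 48 hr. Viability was read as ATP luminescence.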
HepG2 viability: qHTS for Inhibitors of TGF-b: Cytotox Counterscreen; HepG2 CAGA-GFP viability, ATP luminescence, 18 h; Potency, µM (top dose mostly 46.1 µM), for inactives: at the top dose activity change, negative = cytotoxicity, hits mostly cytotoxic; hit rate 0.76% among 410,000; also: potency is read from the fitted curve at half-maximal effect
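CellTiter-Glo luminescence gave cytotoxicity after 18 hours at 37 degrees C. The cells were HepG2 CAGA-GFP in 1% FBS DMEM, stimulated with 500 pg/mL TGF-beta after compound addition. %Activity was normalised to no-cell wells (complete cell-killing) and DMSO (no toxicity), and curves were fitted and classified.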
TGFb inhibitor: qHTS for Inhibitors of TGF-b | hit rate 1.2% among 410,000 | Potency, µM (doses to about 46.1 µM), without a hit: at the highest dose activity, negative = inhibition, most hits filed as inhibitors | HepG2 CAGA-GFP TGF-b/SMAD3 reporter, GFP fluorescence, 18 h; TGF-beta stimulated, 500 pg/mL final; also: potency is read from the fitted curve at half-maximal effect; % is scaled to controls: 0 for no effect and ±100 for the full control effect; nearly all actives have a fitted effect of over 65% in size
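GFP signal (ex488/em500-530) from TGF-beta-stimulated HEPG2 CAGA-GFP cells, 500 pg/mL final, 18 h at 37 degrees C in DMEM plus 1% FBS, normalized to unstimulated and DMSO-stimulated controls.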
TDP1 inh: qHTS Assay for Inhibitors of Tyrosyl-DNA Phosphodiesterase (TDP1); recombinant TDP1, AlphaScreen DNA substrate cleavage; Potency, µM (series often up to 130 µM), inactives show at the top dose activity change, negative = inhibition, most hits filed as inhibitors; AID 485290, 2010; hit rate 0.28% among 350,000; Tyrosyl-DNA phosphodiesterase 1 (Homo sapiens), Q9NUW8; also: potency is read from the fitted curve at half-maximal effect; % is scaled to controls: 0 for no effect and ±100 for the full control effect; nearly all actives have a fitted effect of over 40% in size
Target sequence (Q9NUW8 whole entry, looked up): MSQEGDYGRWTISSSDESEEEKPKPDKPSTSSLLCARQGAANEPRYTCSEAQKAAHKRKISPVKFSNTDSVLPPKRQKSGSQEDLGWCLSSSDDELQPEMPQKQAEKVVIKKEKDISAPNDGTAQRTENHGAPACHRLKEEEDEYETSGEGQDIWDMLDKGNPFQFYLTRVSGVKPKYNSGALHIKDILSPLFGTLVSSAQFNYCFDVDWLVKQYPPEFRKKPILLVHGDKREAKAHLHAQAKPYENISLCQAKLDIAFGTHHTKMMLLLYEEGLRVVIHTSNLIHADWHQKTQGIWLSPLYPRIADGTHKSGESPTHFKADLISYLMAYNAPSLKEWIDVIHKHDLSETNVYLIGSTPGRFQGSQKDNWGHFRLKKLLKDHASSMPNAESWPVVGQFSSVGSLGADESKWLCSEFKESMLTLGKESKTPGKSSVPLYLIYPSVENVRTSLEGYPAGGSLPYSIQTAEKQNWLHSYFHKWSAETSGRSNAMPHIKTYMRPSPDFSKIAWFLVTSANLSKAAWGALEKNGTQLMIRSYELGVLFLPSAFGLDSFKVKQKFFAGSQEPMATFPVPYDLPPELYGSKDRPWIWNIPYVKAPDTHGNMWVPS
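Steps: enzyme plus compound, 15 min RT; add biotin/phosphotyrosine-FITC oligonucleotide (15 nM final), react 5 min; add donor/acceptor beads (10 ug/ml final), 10 min; read AlphaScreen. Tdp1 at 1 nM final.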
* = called active by the depositor; i = inactive; u = inconclusive; x = no result shown; [ ] = dose if it differs, or a comment. Unless noted, calls follow the shape of the dose curve; as a rule, active = well fitted curve in the direction sought with a large enough effect; inconclusive = small, poorly fitted or top-dose-only effect, or another doubt; inactive = no such curve, though single readings can be large; an effect the other way counts as inactive or inconclusive.

SMILES | TDP1 cell noCPT | IL1B secr inh | TDP1 cell CPT | HepG2 viability | TGFb inhibitor | TDP1 inh
Cc1cccc(OCC(=O)Nc2cccc(OCc3cc(=O)n4cccc(C)c4n3)c2)c1 | 15µM* | x | 21µM* | -8% | u | 3%
COC(=O)c1c(NC(=O)c2ccccc2N(C)S(=O)(=O)c2ccccc2)sc2c1CCCC2 | 15µM* | 20 | 16µM* | 5% | 12% | 0%
Cc1ccc(-n2ncc(C(=O)NCCN3CCc4ccccc4C3)c2C2CCN(C(=O)OC(C)(C)C)CC2)cc1 | 18µM* | x | 21µM* | -100% | u | 1%
O=C(O)COc1ccc(/C=N/n2c(COc3ccccc3)nc3ccccc3c2=O)cc1 | u | -9 | -24% | 1% | u | 3%
CCN(C(=O)Cn1ncc2c(=O)oc3ccccc3c21)c1ccccc1F | u | x | -27% | -1% | 7% | 7%
CCc1ccc(NC(=O)c2cc(S(=O)(=O)N3CCc4ccccc43)cn2C)cc1 | u | u | u | -25% | -2% | x
Cc1ccc(-c2nc(C3CCCN(S(=O)(=O)c4ccc(C)cc4)C3)no2)cc1 (configuration not stated) | u | 0 | 16µM* | -22% | u | 4%
CCN(CC)S(=O)(=O)c1ccc(N2CCCC2)c(NC(=O)Cc2cc(OC)c(OC)c(OC)c2)c1 | -23% | 3 | -2% | 8% | 1% | x
O=C(O)c1c2c(nc3ccccc13)CCCC2 | -1% | x | 18% | 9% | -3% | x
CN(C)S(=O)(=O)c1cccc(COC(=O)c2cnccn2)c1 | -21% | -2 | -5% | 8% | 3% | x
COc1ccccc1CCc1nnc(CCC(=O)N(C)Cc2cccc3ncccc23)o1 | u | -14 | u | -16% | 2% | -3%
COc1ccc(C(=O)N(Cc2ccccc2)c2cccc(C)c2)cc1 | u | 13 | 15µM* | -16% | 0% | -1%
CC1(C)Cc2c(cnn2-c2ccccc2)C(NC(=O)CCc2ccncc2)C1 (configuration not stated) | -20% | i | -30% | -7% | -2% | 3%[56.1 µM]
COC(=O)c1cc2sccc2n1CC(=O)Nc1cc(OC)cc(OC)c1 | -25% | -12 | -19% | -41% | -26% | -2%
CCC(=O)Nc1nc(-c2ccc3c(c2)CC(C)N3S(C)(=O)=O)cs1 (configuration not stated) | 16µM* | -16 | u | -3% | -2% | -1%
CCC(C)c1ccc(S(=O)(=O)N2CCN(S(=O)(=O)c3ccc(NC(C)=O)cc3)CC2)cc1 (configuration not stated) | -10% | -9 | 14% | 36% | 62% | -19%
Cc1cccc(NC(=S)NCCSc2ccc(Cl)cc2)c1 | -27% | -105* | -3% | 2.5µM* | u | 6%
Oc1[nH]c2ccc(Br)cc2c1N=Nc1ccc(C(F)(F)F)cn1 | u | -57* | u | -5% | -14% | -5%
CC(=O)Nc1ccc2nc(-c3ccncc3)[nH]c2c1 | -3% | -15 | -2% | -8% | 0% | 7%
